Inconclusive results are not listed. Where a call stands in place of a potency, no number is given. Activity calls are given as the source filed them. The call rests on the fitted dose curve; in most records, active means well fitted cell-killing curve with a large enough effect; inconclusive means small, poorly fitted or top-dose-only effect, or effect the other way; inactive means flat fitted curve, though single readings scatter.
Potency means the concentration at half of the fitted maximal effect.

This test relates to SKOV3. Nature of the test: Primary qHTS to identify gynecologic anti-cancer compounds using libraries of approved drugs and bioactive compounds (AID 1345084). Further: nearly all actives have a fitted effect of over 55% in size. Particulars: Gynecologic cancer cell panel viability, ATPlite luminescence, 48 h; series mostly up to 57.5 µM. An outline of the steps:
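Measured: luminescence after ATPlite addition (15 min, RT). Exposure: 48 h, 37 C, 5% CO2.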
Background: Quantitative high-throughput screening tests each substance at several concentrations.
Take `CN(C)[C@@H]1C(=O)C(C(N)=O)=C(O)[C@@]2(O)C(=O)C3=C(O)c4c(O)ccc(Cl)c4[C@@](C)(O)C3C[C@@H]12` (stereo partly drawn): the Potency entry is “inactive”.
As to `CC(C)[C@H](NC(=O)c1nn(Cc2ccc(F)cc2)c2ccccc12)C(N)=O`, the Potency entry is “inactive”.
Regarding `CN1CCCCC1Cn1cc(C(=O)c2cc([N+](=O)[O-])ccc2I)c2ccccc21` (stereo not drawn), the Potency entry is “inactive”.
As to `C=C1C(=O)CC2OC2(C)CC2OC(=O)C(=C)C2C(O)C1OC(=O)/C(C)=C\C` (stereo not drawn), the Potency entry is “inactive”.
On to `CC12CCC3C(C1)c1c(cc(O)c(C(=O)c4ccccc4)c1OC3(C)C)O2` (stereo not drawn), for which the Potency entry is “inactive”.
As for `CN1C(=O)[C@@H](Cc2c[nH]c3ccccc23)N=C(c2ccccc2F)c2ccccc21`, the Potency result is “inactive”.
For the compound `CCC1C2CC3C4N(C)c5ccccc5C45CC(C2C5O)N3C1O` (stereo not drawn), the Potency result was “inactive”.
As for `CCCCCCC1C(=O)O[C@H](C)[C@H](NC(=O)c2cccc(NC=O)c2O)C(=O)O[C@@H](C)[C@@H]1OC(=O)CC(C)C` (stereo partly drawn), the Potency is 0.794 µM (active).
For the compound `C[C@@H]1O[C@@H](OC2CCC3(C=O)C(CCC4C3CCC3(C)C(C5=CC(=O)OC5)C(O)CC43O)C2)[C@H](O)[C@H](O)[C@H]1O[C@@H]1O[C@H](CO)[C@@H](O)[C@H](O)[C@H]1O` (stereo partly drawn), the Potency is 11.2 µM (active).
For `CCN1C[C@]2(COC)CC[C@H](O)[C@@]34C5C[C@@H]6[C@@H](OC)C[C@@](OC(C)=O)(C5[C@@H]6OC(C)=O)[C@H]([C@H](OC)C23)[C@@H]14` (stereo partly drawn), the Potency entry is “inactive”.
Next, `C[C@]12CC[C@H](O)C[C@@]1(O)CC[C@@H]1[C@@H]2CC[C@]2(C)[C@@H](c3ccc(=O)oc3)CC[C@]12O`: “inactive”; `CN1C(=O)N(c2ccc(C#N)c(C(F)(F)F)c2)C(=O)[C@@]1(CO)c1ccccc1`: “inactive”; `CC(=O)O[C@H]1C[C@]2(O)[C@@H]3CC[C@@H]4C[C@@H](O)CC[C@]4(C)[C@H]3CC[C@]2(C)[C@H]1c1ccc(=O)oc1`: 0.1 µM (active).
Next, `CCCCCn1cc(C(=O)Oc2cccc3cccnc23)c2ccccc21`: “inactive”; `CN=C(NS(=O)(=O)c1ccc(Cl)cc1)N1C[C@H](c2ccccc2)C(c2ccc(Cl)cc2)=N1`: “inactive”; `COC1CC(O[C@H]2CC[C@@]3(C)C(CCC4C3CC[C@]3(C)C(C5=CC(=O)OC5)CCC43O)C2)OC(C)C1OC1OC(COC2OC(CO)C(O)C(O)C2O)C(O)C(O)C1O` (stereo partly drawn): 3.16 µM (active).
`C=C(C)[C@@]12O[C@@H]1[C@@]1(C)C(=CC2=O)CC[C@@H](OC(C)=O)[C@@H]1C`: the Potency was 3.16 µM (active).
The result for `CN(Cc1cccc(-c2ccncc2)c1)C(=O)Oc1ccc(-c2ccc(C(N)=O)cc2)cc1` reads “inactive”.
Next, `CN(C(=O)C(c1ccccc1)c1ccccc1)[C@H](CN1CC[C@H](O)C1)c1ccccc1`: “inactive”.
Consider `COC(=O)C12C(=O)C(C)(O)C(=O)C1(C)C(C)=CC1C34CCC(OC3=O)C(C)(C)C4CCC12C` (stereo not drawn), for which the Potency entry was “inactive”.
`CCOc1ccc(Oc2ccc(OCc3cc(F)ccc3F)cc2)c(N)c1`: the Potency result was “inactive”.
The result for `Cc1ccc2c(c1)[C@H]1CN(C)CC[C@H]1N2C(=O)CSc1nnnn1-c1ccc(Cl)cc1` reads “inactive”.
As for `C=C1C2(C)CC3C(C)(O)C4=CC(=O)OC(C)(C)C4=CCC3(C)C13C(=O)OC(C)C3(O)C2=O` (stereo not drawn), the Potency entry was “inactive”.
The result for `Fc1cc(F)c2c(c1)C1C=CCC1C(c1cccnc1)N2` (stereo not drawn) reads 11.2 µM (active); that for `c1ccc([C@@H]2C[C@H]2NC2CCNCC2)cc1`, “inactive”.
Regarding `CC(=O)OC[C@]12[C@H](OC(C)=O)C(=O)[C@@H]3[C@@H](O)[C@@]14O[C@@]3(C)COC(=O)c1cccnc1[C@@H](C)[C@H](C)C(=O)O[C@@H]([C@H](OC(C)=O)[C@@H]2OC(C)=O)[C@]4(C)O`, the Potency entry is “inactive”.
Take `Cc1c(N[C@@H](c2nnc(-c3ccc(C#N)cc3)o2)[C@H](C)O)ccc(C#N)c1Cl`: the Potency entry is “inactive”.
On to `COc1ccc2c(c1)c(CCN(C)C)cn2S(=O)(=O)c1ccccc1`, for which the Potency entry was “inactive”.

For the origin of these results see PubChem BioAssay (NCATS).
